The values below come from PubChem BioAssay (NCI).

Holding throughout (assay): NCI-60 one-dose screen, 48 h (100 = growth as untreated, 0 = no growth, -100 = all killed)
Common to all, as to conditions: 10 µM unless noted

For experiment [1], the system named is SR leukemia.
In experiment [2] the test system is RPMI-8226 leukemia.
Experiment [3] relates to OVCAR-8 ovarian.
Experiment [4] deals with OVCAR-5 ovarian.
Experiment [5] has as its system OVCAR-4 ovarian.
In experiment [6] the test system is SK-OV-3 ovarian.
Experiment [7] concerns IGROV1 ovarian.
For experiment [8], the system named is OVCAR-3 ovarian.
Experiment [9] deals with HS 578T breast.
Experiment [10] deals with NCI/ADR-RES ovarian.

Each structure is given as a SMILES string. Compounds without any hit were thinned out: in the full panel of roughly 83,000, 20% have a hit.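 Treatment: one concentration, 48 hours, 96-well format. Scoring: percent growth, with anything below 10 considered active.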 Values without a mark were called inactive. Calls of active or inactive are those of the source.

`COC1(OC)N=C(N)C2(C#N)C3(C(=O)Nc4ccccc43)C12C#N` (stereo not given): the growth in experiment [1] was 6.82% (active); in [2], 49.7%; in experiment [3], 94.2%; in [4], 65.1%; in [5], 60%; in [6], 77.4%. Also, the growth is 63.5% in experiment [7], 84% in [8], 67.2% in [9] and 100% in experiment [10].

In the case of `CCN(CCO)CCNc1ccc(C)c2sc3cc(OC)ccc3c(=O)c12`, the growth was -3.46% (active) in experiment [1]; 65.3% in [2]; 62.7% in experiment [3]; 82.7% in experiment [4]; 84.7% in experiment [5]; 88.7% in experiment [6]. Besides, the growth in experiment [7] was 66.5%; in experiment [8], 90.6%; in experiment [9], 84.2%; in experiment [10], 64.1%.

As to `COc1ccc(C2=NN(C(=O)c3cc(-c4ccc(C)cc4)nc4ccccc34)C(c3cc(-c4ccccc4)nn3-c3ccccc3)C2)cc1` (stereo not given), the growth was 89.5% in [1]; 78.1% in [2]; 93.3% in experiment [3]; 102% in experiment [4]; 93.3% in experiment [5]; 112% in experiment [6]. For the same compound, the growth in experiment [7] is 98.3%; in experiment [8], 84.4%; in experiment [9], 95.8%; in experiment [10], 92.5%.

For `O=Nc1ccc(O)c2ccccc12`, the growth is 11.5% in experiment [1]; -12.1% (active) in experiment [2]; 7.56% (active) in [3]; 1.31% (active) in experiment [4]; -96.5% (active) in experiment [5]; 99.9% in [6]. The growth is 2.08% (active) in experiment [7], -6.85% (active) in [8], 53.2% in experiment [9] and -0.605% (active) in [10].

For the compound `COc1cc(OC)cc(-c2ccc(-c3ccc(C(=N)N)cc3)s2)c1`, the growth was -4.93% (active) in experiment [1]; -58.2% (active) in [2]; -27.8% (active) in [3]; -82% (active) in experiment [4]; -67.5% (active) in experiment [5]; -81.9% (active) in experiment [6]. Also, the growth in experiment [7] was -71.1% (active); in [8], -86.2% (active); in experiment [9] it was -51.8% (active); in [10], -51.4% (active).

In the case of `COc1ccc(/C=C2\SC(=O)N(Cc3cc(=O)oc4ccc(OC)cc34)C2=O)cc1`, the growth in experiment [1] was 69.6%; in [2] it was 64.1%; in experiment [3], 95.4%; in experiment [4], 100%; in experiment [5], 63.6%; in experiment [6], 96.6%. For the same compound, the growth was 98.1% in experiment [7], 84.6% in experiment [8], 103% in [9] and 95.7% in experiment [10].

Turning to `COc1cc(CNC(=O)CCCC/C=C/C(C)C)ccc1OCc1nnc(Nc2ccccc2F)o1`, the growth is 67.3% in experiment [1]; 64.9% in [2]; 45.2% in experiment [3]; 77.7% in [4]; 0.691% (active) in experiment [5]; 48.6% in [6]. Besides, the growth is 58.4% in experiment [7], 68.3% in experiment [8], 83.7% in experiment [9] and 43.3% in [10].

In the case of `CC([C@H]1CCC2C3CCC4C[C@@H](N)CC[C@]4(C)C3CC[C@@]21C)N(C)C` (stereo not given in full), the growth was 18.5% in experiment [1]; 58.7% in experiment [2]; 85.7% in experiment [3]; 98.5% in [4]; 38.4% in [5]; 91.1% in experiment [6]. Moreover, the growth in experiment [7] is 53.1%; in experiment [8], 71.5%; in [9], 79.1%; in [10], 81.5%.

Consider `COc1cccc(NC(=O)NCCNc2nccc(-c3c(-c4ccc(F)cc4)nc4sccn34)n2)c1`, for which the growth in [1] was 88.3%; in experiment [2], 82.2%; in experiment [3] it was 65.5%; in experiment [4], 87%; in [5] it was 96%; in experiment [6], 77.9%. In addition, the growth in experiment [7] is 60.5%; in experiment [8], 90.4%; in [9], 110%; in [10], 91.2%.

As to `COc1ccccc1Nc1nnc(COc2ccc(CNC(=O)CCCC/C=C/C(C)C)cc2OC)o1`, the growth in [1] is 76.1%; in [2], 70.7%; in experiment [3] it was 101%; in experiment [4] it was 89.7%; in [5] it was 101%; in [6], 107%. Moreover, the growth is 97.8% in [7], 89.6% in experiment [8], 98% in experiment [9] and 89.8% in experiment [10].

With `c1ccc(-c2cn3ccnc3c(-c3ccc4ncn(C5CCCCC5)c4c3)n2)cc1`, the growth in [1] is 40.2%; in [2], 14.3%; in experiment [3], 36.1%; in [4], 92.1%; in [5], 65.5%; in [6], 92.5%. In addition, the growth in experiment [7] was 88%; in [8], 58.2%; in [9], 76.2%; in experiment [10] it was 49.5%.

Consider `CCCCCCC(C(=O)OCC)(C(=O)OCC)C1CCCCCC1`, for which the growth is 101% in experiment [1]; 113% in [2]; 107% in [3]; 102% in experiment [4]; 101% in experiment [5]; 95.7% in experiment [6]. Besides, the growth in experiment [7] was 102%; in [8], 117%; in experiment [9], 105%; in [10] it was 106%.

For `Cc1ccc(NCc2cn(-c3ccc(C(=O)O)cc3)nc2-c2ccc(C(=O)O)cc2)cc1`, the growth in [1] is 103%; in [2], 109%; in experiment [3] it was 97.8%; in experiment [4], 106%; in experiment [5] it was 109%; in experiment [6] it was 102%. For the same compound, the growth is 107% in experiment [7], 101% in experiment [8], 101% in experiment [9] and 102% in experiment [10].

In the case of `CC(=O)Nc1nc(C)c(C(=O)NNS(=O)(=O)c2ccccc2)s1`, the growth in experiment [1] is 155%; in experiment [2] it was 135%; in experiment [3], 101%; in experiment [4] it was 106%; in [5], 112%; in experiment [6] it was 109%. In addition, the growth in [7] was 9.33% (active); in experiment [8], 136%; in [9] it was 112%; in experiment [10], 118%.
